Test [1] in a line: qHTS assay to identify small molecule agonists of the hypoxia (HIF-1) signaling pathway - cell viability counter screen (AID 1224844; calls by dose curve; note: % is set by controls: 0 for no effect and ±100 for the full control effect; nearly all actives have a fitted effect of over 50% in size). A digest of the protocol:
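Cytotoxicity measured by CellTiter-Glo ATP luminescence in the wells also read for beta-lactamase signal. Cells were HRE-bla ME-180 (2,000/well, 0.5% dialyzed FBS), exposed to compounds for 17 h at 37C.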
(In general: In qHTS, concentration-response curves come from the screen itself.)

Test [2] in a line: qHTS assay to identify small molecule agonists of H2AX (AID 1224845; active = well fitted activation curve with a large enough effect in the signal ratio in the repeat runs, not every such curve was filed as active; the % refers to the signal ratio; note: % is set by controls: 0 for no effect and ±100 for the full control effect). In outline:
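Wild-type CHO-K1 cells plated overnight, then exposed 3 hr at 37C to compounds at 15 concentrations (0.76% DMSO). Lysed, then HTRF anti-pH2AX(S139)-cryptate/anti-H2AX-d2 detection after 24 hr at room temperature; emissions 665 and 620 nm.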

Test [3] in a line: qHTS assay to identify small molecule agonists of the hypoxia (HIF-1) signaling pathway (AID 1224846; active = well fitted activation curve with a large enough effect in the signal ratio in the repeat runs, not every such curve was filed as active; the % refers to the signal ratio; note: % is set by controls: 0 for no effect and ±100 for the full control effect). A digest of the protocol:
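Compounds added to ME-180 cells carrying hypoxia-response-element beta-lactamase reporter (0.5% dialyzed FBS, 5 h preplating), 17 h at 37C; agonist activity detected by CCF4-AM B/G FRET read-out.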

Test [4] can be described thus: qHTS assay to identify small molecule agonists of H2AX - cell viability counter screen (AID 1224847; calls by dose curve; note: top concentration of the series differs between compounds; % is set by controls: 0 for no effect and ±100 for the full control effect; nearly all actives have a fitted effect of over 30% in size). A digest of the protocol:
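Wild-type CHO-K1 cells (10% FBS medium) were plated overnight at 37C, exposed to compounds at 15 concentrations for 3 hr at 37C (0.76% DMSO final), and viability was read as CellTiter-Glo luminescence after 30 min at room temperature.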

Test [5] can be described thus: qHTS RealTime-Glo MT Cell Viability Assay in HepG2 cells - 24 hour (AID 1224867). Note: % is set by controls: 0 for no effect and ±100 for the full control effect; nearly all actives have a fitted effect of over 50% in size. A digest of the protocol:
(§1)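 Compound treatment began 5 h after plating HepG2 cells (600/well) with NanoLuc luciferase and prosubstrate. Plates stayed at 37 C for 40 h; luminescence was captured at six time points, 0 h through 40 h.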

A short description of test [6]: qHTS RealTime-Glo MT Cell Viability Assay in HEK293 cells - 32 hour (AID 1224868). Note: nearly all actives have a fitted effect of over 50% in size. Note: potency is the fitted concentration of half-maximal effect. A digest of the protocol:
(§2)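 Quantitative high-throughput screen of the Tox21 10K library in HEK293: cells and RealTime-Glo reagents plated together, compound added at 5 h, luminescence monitored through 40 h at 37 C.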

The nature of test [7]: A CellTox Green Cytotoxicity Assay to monitor cytotoxicity in HEK293 cells - 0 hour (AID 1224869). Note: % is set by controls: 0 for no effect and ±100 for the full control effect; nearly all actives have a fitted effect of over 50% in size. A digest of the protocol:
(§3)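 Fluorescence from a DNA-binding dye excluded by viable cells was measured repeatedly in the same HEK293 wells (600 cells/well) during continuous compound exposure at 37 C. Each assay gives one read point: 0, 8, 16, 24, 32 or 40 h.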

A short description of test [8]: qHTS RealTime-Glo MT Cell Viability Assay in HepG2 cells - 40 hour (AID 1224870). In outline:
(§4)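 HepG2 cells mixed with RealTime-Glo MT reagents (NanoLuc plus cell-permeant prosubstrate) were seeded at 600 cells/well, incubated 5 h at 37 C/5% CO2, then pinned with compounds in DMSO; nonlytic luminescence tracked viability during 40 h treatment.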

Test [9] can be described thus: A CellTox Green Cytotoxicity Assay to monitor cytotoxicity in HEK293 cells - 40 hour (AID 1224871). Note: % is set by controls: 0 for no effect and ±100 for the full control effect; nearly all actives have a fitted effect of over 45% in size. A digest of the protocol:
as §3

Test [10] in a line: qHTS RealTime-Glo MT Cell Viability Assay in HEK293 cells - 16 hour (AID 1224872). Note: nearly all actives have a fitted effect of over 50% in size. Note: potency is the fitted concentration of half-maximal effect. A digest of the protocol:
as §2

A short description of test [11]: qHTS RealTime-Glo MT Cell Viability Assay in HEK293 cells - 40 hour (AID 1224874). For max response: % is set by controls: 0 for no effect and ±100 for the full control effect. Note: nearly all actives have a fitted effect of over 50% in size. Note: potency is the fitted concentration of half-maximal effect. The conditions noted are these: RealTime-Glo luminescence; max response: stronger effect = lower value. In outline: (§5)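 Luminescence, which tracks viable cell number through reduction of the prosubstrate to a NanoLuc substrate, was read over continuous 37 C culture. Cells (600/well) were premixed with reagent and rested 5 h before 23 nL of compound in DMSO was pinned.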

Test [12] can be described thus: A CellTox Green Cytotoxicity Assay to monitor cytotoxicity in HEK293 cells - 24 hour (AID 1224875). Note: % is set by controls: 0 for no effect and ±100 for the full control effect; nearly all actives have a fitted effect of over 45% in size. In outline:
as §3

Test [13] in a line: A CellTox Green Cytotoxicity Assay to monitor cytotoxicity in HepG2 cells - 16 hour (AID 1224876). Note: % is set by controls: 0 for no effect and ±100 for the full control effect; nearly all actives have a fitted effect of over 45% in size. In outline:
(§6)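 Real-time cytotoxicity: fluorescence of a cell-impermeant cyanine dye binding DNA of dead HepG2 cells, measured repeatedly (0–40 h) during compound exposure at 37 C. Cells seeded 600/well with reagent, dosed after 5 h.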

Test [14] can be described thus: qHTS RealTime-Glo MT Cell Viability Assay in HepG2 cells - 32 hour (AID 1224877). Note: % is set by controls: 0 for no effect and ±100 for the full control effect; nearly all actives have a fitted effect of over 55% in size. A digest of the protocol:
as §1

Test [15] is described as follows: A CellTox Green Cytotoxicity Assay to monitor cytotoxicity in HepG2 cells - 40 hour (AID 1224879). Note: % is set by controls: 0 for no effect and ±100 for the full control effect; nearly all actives have a fitted effect of over 40% in size. In outline: as §6
The nature of test [16]: qHTS RealTime-Glo MT Cell Viability Assay in HEK293 cells - 0 hour (AID 1224880). Note: top concentration of the series differs between compounds; % is set by controls: 0 for no effect and ±100 for the full control effect; nearly all actives have a fitted effect of over 45% in size. In outline:
as §5

Test [17] can be described thus: qHTS RealTime-Glo MT Cell Viability Assay in HepG2 cells - 8 hour (AID 1224873). Note: % is set by controls: 0 for no effect and ±100 for the full control effect; nearly all actives have a fitted effect of over 55% in size. In outline:
as §4

Test [18] in a line: A CellTox Green Cytotoxicity Assay to monitor cytotoxicity in HepG2 cells - 24 hour (AID 1224878). A digest of the protocol: as §6
Test [19] in a line: qHTS assay to identify small molecule antagonists of the estrogen related receptor (ERR) signaling pathway from Tox21 library (AID 1224848). A digest of the protocol: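 Tox21 10K compounds in DMSO tested for ERR pathway antagonism in NTP's ERR cell line; 18 h, 37 C exposure; ONE-Glo luminescence.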
The nature of test [20]: qHTS assay to identify small molecule agonists of the estrogen related receptor (ERR) signaling pathway from Tox21 library (AID 1224849; calls by dose curve; note: % is set by controls: 0 for no effect and ±100 for the full control effect; nearly all actives have a fitted effect of over 15% in size). The conditions noted are these: ERR reporter cell line, ONE-Glo luciferase, 18 h; at 92.4 µM (top of the series). A digest of the protocol: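 Luminescent agonist read-out (One-Glo, 30-minute room-temperature incubation) following 18-hour compound treatment at 37 C of the ERR cell line, which had been plated 6 hours before dosing.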

Where “and” joins values, the source holds several entries; their conditions need not be identical. Equal values may be shown once. Results filed as inconclusive are left out. Some compounds were tested as several samples or in several runs, with calls that do not always agree. Calls of active or inactive are those of the source. Unless noted, calls come from the whole dose curve; as a rule, active = well fitted curve in the direction sought with a large enough effect in the repeat runs; inconclusive = weak or mixed curves; inactive = no such curve, though single readings can be large; an effect the other way counts as inactive or inconclusive.

Take `ClC(Cl)(Cl)c1ccccc1`: the Potency result in [1], in test [2], in [4], in test [5], in test [6] and in test [7] was “inactive” in each case. Further, the Potency result in [8], in [9], in test [10], in test [12], in test [13] and in test [14] was “inactive” throughout. Also, the Potency result in [15] and in test [16] was “inactive” throughout. In addition, in test [3], the outcome was inactive. In test [11], the max response was 8.54% (inactive) and -1.53% (inactive).
As to `C[N+](C)(C)C`, the Potency entry in [1], in [2], in test [4], in [5], in test [6] and in test [7] was “inactive” throughout. For the same compound, the Potency result in test [8], in [9], in test [10], in test [12], in [13] and in [14] was “inactive” in each case. For the same compound, the Potency entry in [15] and in test [16] was “inactive” in each case. The compound was called inactive in [3]. In addition, the max response in test [11] is 4.13% (inactive) and -0.266% (inactive).
Take `CCC(=O)Nc1ccc(Cl)c(Cl)c1`: the Potency entry in test [1], in test [2], in test [4], in [5], in test [7] and in [9] was “inactive” in each case. For the same compound, the Potency entry in test [17], in test [12], in test [13], in test [14], in test [18] and in test [15] was “inactive” in each case. Also, in test [16], the Potency entry was “inactive”. Also, the compound was classed as inactive in [3]. In addition, the Potency in test [6] is 44.5 µM (active); in [10], 44.5 µM (active); in test [11], 22.3 µM (active) and 43.6 µM (active).
Consider `Cl`, for which the Potency entry in test [1], in test [2], in test [4], in test [5], in [6] and in [7] was “inactive” each time. The Potency entry in [8], in test [9], in test [10], in test [17], in test [12] and in test [13] was “inactive” each time. In addition, the Potency entry in [14], in test [18], in [15] and in [16] was “inactive” each time. In test [3], the compound was classed as inactive. Further, in test [11], the max response is 0.872% (inactive) and 8.14% (inactive).
Regarding `COP(=O)(NC(C)=O)SC` (stereo not drawn), the Potency result in test [1], in test [2], in test [4], in [5], in [6] and in test [7] was “inactive” throughout. Besides, the Potency result in [9], in test [10], in [17], in [12], in test [13] and in test [14] was “inactive” throughout. Besides, the Potency entry in test [18] and in test [16] was “inactive” throughout. For the same compound, the compound was called inactive in [3]. The max response in test [11] is 1.36% (inactive) and 10.1% (inactive).
Consider `ClC(Cl)(Cl)Br`, for which the Potency result in test [1], in test [2], in test [4], in test [5], in test [6] and in [7] was “inactive” throughout. Further, the Potency entry in test [8], in test [9], in test [10], in [12], in test [13] and in test [14] was “inactive” throughout. For the same compound, the Potency entry in test [15] and in [16] was “inactive” each time. Moreover, the compound was classed as inactive in test [3]. Also, the max response in test [11] is -0.387% (inactive) and 6.81% (inactive).
Turning to `C=C(C)C#N`, the Potency result in test [1], in [2], in [4], in test [5], in test [7] and in [8] was “inactive” in each case. Besides, the Potency entry in [9], in [12], in test [13], in test [14], in [18] and in test [16] was “inactive” each time. The result in test [3] was inactive. Also, the Potency result is “inactive and 5.49 µM (active)” in test [6]; “inactive and 21.9 µM (active)” in test [10]; 5.49 µM (active) in [11]. Also, the max response in test [11] is 3.27% (inactive).
On to `COP(=S)(OC)SCn1nnc2ccccc2c1=O`, for which the Potency entry in test [1], in test [2], in test [4], in test [5], in [7] and in [9] was “inactive” throughout. For the same compound, the Potency result in test [17], in test [12], in test [13], in test [14], in [18] and in [16] was “inactive” throughout. The outcome in test [3] was inactive. Moreover, the Potency in test [19] is 53.4 µM (active) and 61.1 µM (active); in test [11], 48 µM (active). The activity change, positive = activation in test [20] is -43.4% (inactive) and -47.5% (inactive).
With `CCNc1nc(Cl)nc(NC(C)(C)C#N)n1`, the Potency result in test [1], in [2], in test [4], in [5], in test [6] and in test [7] was “inactive” each time. Also, the Potency result in [8], in test [9], in test [10], in test [17], in test [12] and in [13] was “inactive” throughout. The Potency entry in [14], in test [18], in [15] and in test [16] was “inactive” each time. Also, in test [3], the result was inactive. In [11], the max response is -8.64% (inactive) and -8.88% (inactive).
`CC(C)COC(=O)c1ccccc1C(=O)OCC(C)C`: the Potency result in [1], in test [2], in [4], in [5], in [6] and in test [7] was “inactive” in each case. Further, the Potency result in test [9], in test [10], in test [17], in test [12], in test [13] and in test [14] was “inactive” in each case. The Potency result in test [18] and in test [16] was “inactive” throughout. Also, the result in test [3] was inactive. In addition, the max response in test [11] was 8.51% (inactive) and 5.74% (inactive).
For the compound `O=NN(c1ccccc1)c1ccccc1`, the Potency entry in test [1], in test [2], in test [4], in [5], in test [6] and in [7] was “inactive” throughout. In addition, the Potency result in test [8], in [9], in test [10], in test [17], in [12] and in test [13] was “inactive” throughout. In addition, the Potency entry in test [14], in test [18] and in test [16] was “inactive” each time. Moreover, the compound was called inactive in [3]. Moreover, the max response in test [11] is 1.85% (inactive) and 24% (inactive).

Values taken from PubChem BioAssay (Tox21).
